Measurements as given in PubChem BioAssay (Tox21).
Results filed as inconclusive are left out. Active and inactive are the calls of the source. Unless noted, the call rests on the fitted dose curve; in most records, active means well fitted curve in the direction sought with a large enough effect in the repeat runs; inconclusive means weak or mixed curves; inactive means no such curve, though single readings can be large; an effect the other way counts as inactive or inconclusive.

Legend:
[1] = A CellTox Green Cytotoxicity Assay to monitor cytotoxicity in HEK293 cells - 16 hour (AID 1224888); further: nearly all actives have a fitted effect of over 35% in size
Outline: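 Real-time, in one plate: 600 HEK293 cells/well with dead-cell DNA dye, pinned compound after 5 h, 37 C incubation over 40 h; viable cells give no appreciable fluorescence.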

[2] = qHTS RealTime-Glo MT Cell Viability Assay in HepG2 cells - 0 hour (AID 1224889); further: nearly all actives have a fitted effect of over 50% in size
Outline: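 HepG2 suspension premixed with RealTime-Glo reagents is plated at 600 cells per well and left 5 h at 37 C/5% CO2. Compounds in DMSO then go in, and bioluminescence reflecting viable cell number is recorded over 40 h.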

[3] = A CellTox Green Cytotoxicity Assay to monitor cytotoxicity in HepG2 cells - 8 hour (AID 1224890); further: nearly all actives have a fitted effect of over 45% in size
Outline: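 Cytotoxicity was tracked as dead-cell DNA fluorescence in HepG2 cells treated with test compounds at 37 C; each time-point value comes from one kinetic series spanning 0, 8, 16, 24, 32 and 40 h.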

[4] = qHTS assay to identify small molecule antagonists of the estrogen receptor alpha (ER-alpha) signaling pathway using the BG1 cell line in the presence of 0.1 nM 17-beta-estradiol - cell viability counter screen (AID 1259241); further: nearly all actives have a fitted effect of over 40% in size
Outline: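 In this screen, hormone-deprived VM7Luc4E2 cells were seeded at 4,000 per well, dosed with compound and 0.1 nM estradiol final, and incubated 22 hr at 37C and 5% CO2; fluorogenic live-cell protease signal reported viability.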

[5] = qHTS assay to identify small molecule antagonists of the androgen receptor (AR) signaling pathway using the MDA cell line in the presence of 0.5 nM R1881 - cell viability counter screen (AID 1259242); further: nearly all actives have a fitted effect of over 45% in size
Outline: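 Cells seeded at 3,000/well and allowed 5 hr at 37C, 0% CO2 before compound transfer and R1881 (0.5 nM final) addition; 16 hr later, live-cell protease fluorescence indicated cytotoxicity.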

[6] = target: Estrogen receptor (Homo sapiens) (UniProt P03372); experiment: qHTS assay to identify small molecule antagonists of the estrogen receptor alpha (ER-alpha) signaling pathway using the BG1 cell line in the presence of 0.1 nM 17-beta-estradiol (AID 1259244); further: nearly all actives have a fitted effect of over 50% in size
Outline: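 Luciferase signal from VM7Luc4E2 ERE-reporter cells, co-dosed with test compound and 0.1 nM final 17beta-estradiol for 22 h, read with ONE-Glo.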

[7] = qHTS assay to identify small molecule HDAC inhibitors (AID 1259364);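 further: wild-type HCT-116 cells with endogenous class I/II HDAC activity; top concentration of the series differs between compounds; nearly all actives have a fitted effect of over 45% in size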
Outline: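 HCT-116 wt cells, 1,500/well, overnight attach. Compounds (DMSO) 2 h, 37 °C. HDAC-Glo I/II, 30 min RT. Luminescence.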

[8] = qHTS assay to identify small molecule HDAC inhibitors - cell viability counter screen (AID 1259365); further: series mostly up to about 92 µM; nearly all actives have a fitted effect of over 50% in size
Outline: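 Measured quantity is CellTiter-Glo luminescence from wild-type HCT-116 cells after compound incubation of 2hr at 37C, 5% CO2; reagent developed 30min at room temperature.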

[9] = qHTS assay to identify small molecule agonists of the sonic hedgehog signaling (Shh) pathway - cell viability counter screen (AID 1259366); further: nearly all actives have a fitted effect of over 50% in size
Outline: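 In quantitative high-throughput format, 3T3 Gli1-Luc cells were exposed to compounds for 24hr and multiplexed for viability using CellTiter-Fluor, incubated 1hr at 37C before the fluorescence read.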

[10] = qHTS assay to identify small molecule antagonists of the sonic hedgehog signaling (Shh) pathway - cell viability counter screen (AID 1259367); further: nearly all actives have a fitted effect of over 55% in size
Outline: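 Conditioned medium drove Shh signaling in 3T3 Gli1-Luc cells exposed to compounds at 37C and 5% CO2. Viability was determined from CellTiter-Fluor fluorescence, with reagent incubated 1 hr after 23 hr of treatment.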

[11] = qHTS assay to identify small molecule agonists of the sonic hedgehog signaling (Shh) pathway (AID 1259368; calls by dose curve;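 further: NIH/3T3-derived 3T3Gli1-Luc cells carrying a stable Gli1-driven firefly luciferase reporter; series mostly up to about 92 µM; nearly all actives have a fitted effect of over 15% in size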)
Outline: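 Following a 24 hr incubation with DMSO-dissolved compounds at 37 C, 5% CO2, Gli1-Luc NIH/3T3-derived cells received luciferase reagent for 30 min at room temperature prior to luminescence measurement.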

[12] = qHTS assay to identify small molecule antagonists of the sonic hedgehog signaling (Shh) pathway (AID 1259369; calls by dose curve; further: nearly all actives have a fitted effect of over 45% in size)
Outline: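 Read-out is luminescence from a firefly luciferase gene controlled by the Gli1 response element, in 3T3Gli1-Luc cells pre-incubated 4hr then exposed to compounds and conditioned medium for 24hr.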

[13] = target: Estrogen receptor beta (Homo sapiens) (UniProt Q92731); experiment: qHTS assay to identify small molecule agonists of the estrogen receptor beta (ER-beta) signaling pathway (AID 1259377; active means well fitted activation curve with a large enough effect in the signal ratio in the repeat runs, not every such curve was filed as active; the % refers to the signal ratio)
Outline: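 Reporter cells (HEK293T, ER-beta-UAS-bla) receive compounds or DMSO after a 6 hr pre-incubation. They then incubate 16 hr at 37C/5% CO2, and fluorescence from LiveBLAzer B/G substrate is measured after 2 hours at room temperature.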

[14] = target: Estrogen receptor beta (Homo sapiens) (UniProt Q92731); experiment: qHTS assay to identify small molecule antagonists of the estrogen receptor beta (ER-beta) signaling pathway (AID 1259378; active means well fitted inhibition curve with a large enough effect in the signal ratio in the repeat runs, not every such curve was filed as active; the % refers to the signal ratio)
Outline: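 ER-beta-UAS-bla HEK293T (GripTite) cells in 2% charcoal-stripped FBS medium were preincubated 6 hr at 37C, dosed with compound, then stimulated with 1 nM E2 (final) for 16 hr; beta-lactamase reporter read by B/G FRET fluorescence after 2 hr substrate loading.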

[15] = qHTS assay to identify small molecule agonists of the androgen receptor (AR) signaling pathway in the presence of an antagonist - cell viability counter screen (AID 1259379);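 further: MDA-kb2 human breast cancer cells carrying an MMTV luciferase reporter; series mostly up to about 92 µM; nearly all actives have a fitted effect of over 25% in size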
Outline: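 Each compound was tested at 15 concentrations on MDA-kb2 cells in the presence of 3.0uM nilutamide. Viability was measured by CellTiter-Fluor fluorescence after a 16 hr incubation at 37C in a CO2-free atmosphere.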

[16] = qHTS assay to identify small molecule agonists of the estrogen receptor beta (ER-beta) signaling pathway - cell viability counter screen (AID 1259380); further: nearly all actives have a fitted effect of over 30% in size
Outline: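 Compounds dissolved in DMSO were pin-transferred onto ER-beta-UAS-bla HEK293T cells that had settled 6 hr, and exposure ran 16 hr at 37C. Following the reporter read, CellTiter-Glo luminescence after 30 min at room temperature indicated cytotoxicity.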

[17] = qHTS assay to identify small molecule antagonists of the estrogen receptor beta (ER-beta) signaling pathway - cell viability counter screen (AID 1259382); further: series mostly up to about 92 µM; nearly all actives have a fitted effect of over 55% in size
Outline: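 CellTiter-Glo ATP luminescence measured after the LiveBLAzer read in the same wells; ER-beta-UAS-bla HEK293T cells, 16 hr compound treatment with 1nM 17-beta-estradiol agonist at 37C, 5% CO2.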

[18] = qHTS assay to identify small molecule phospholipidosis (PLD) inducers (AID 1259344; active means well fitted curve in the direction sought with a large enough effect; an effect the other way counts as inactive or inconclusive)
Outline: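 After 4 h attachment on collagen I, HepG2 cells were dosed with compound alongside LipidTOX Red, kept 24 h at 37 C, fixed, and imaged for lamellar phospholipid pits.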
On the % scale 0 is the no-effect control and ±100 the full control effect.

Sequence of Estrogen receptor beta (Homo sapiens) (Q92731 whole entry, looked up): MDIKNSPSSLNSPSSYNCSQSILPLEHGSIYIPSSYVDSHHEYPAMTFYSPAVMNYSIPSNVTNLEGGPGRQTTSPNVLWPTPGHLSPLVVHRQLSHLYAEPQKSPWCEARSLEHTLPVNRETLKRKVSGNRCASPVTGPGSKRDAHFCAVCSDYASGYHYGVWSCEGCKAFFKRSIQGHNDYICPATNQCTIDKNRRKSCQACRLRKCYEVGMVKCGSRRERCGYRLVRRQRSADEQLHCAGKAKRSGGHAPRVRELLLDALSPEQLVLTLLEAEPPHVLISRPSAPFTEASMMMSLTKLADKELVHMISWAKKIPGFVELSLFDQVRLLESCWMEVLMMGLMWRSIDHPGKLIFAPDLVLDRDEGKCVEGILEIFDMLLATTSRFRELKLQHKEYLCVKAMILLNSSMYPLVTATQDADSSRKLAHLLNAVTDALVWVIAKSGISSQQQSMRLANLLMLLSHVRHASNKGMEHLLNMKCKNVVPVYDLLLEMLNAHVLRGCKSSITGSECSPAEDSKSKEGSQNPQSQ
Sequence of Estrogen receptor (Homo sapiens) (P03372 whole entry, looked up): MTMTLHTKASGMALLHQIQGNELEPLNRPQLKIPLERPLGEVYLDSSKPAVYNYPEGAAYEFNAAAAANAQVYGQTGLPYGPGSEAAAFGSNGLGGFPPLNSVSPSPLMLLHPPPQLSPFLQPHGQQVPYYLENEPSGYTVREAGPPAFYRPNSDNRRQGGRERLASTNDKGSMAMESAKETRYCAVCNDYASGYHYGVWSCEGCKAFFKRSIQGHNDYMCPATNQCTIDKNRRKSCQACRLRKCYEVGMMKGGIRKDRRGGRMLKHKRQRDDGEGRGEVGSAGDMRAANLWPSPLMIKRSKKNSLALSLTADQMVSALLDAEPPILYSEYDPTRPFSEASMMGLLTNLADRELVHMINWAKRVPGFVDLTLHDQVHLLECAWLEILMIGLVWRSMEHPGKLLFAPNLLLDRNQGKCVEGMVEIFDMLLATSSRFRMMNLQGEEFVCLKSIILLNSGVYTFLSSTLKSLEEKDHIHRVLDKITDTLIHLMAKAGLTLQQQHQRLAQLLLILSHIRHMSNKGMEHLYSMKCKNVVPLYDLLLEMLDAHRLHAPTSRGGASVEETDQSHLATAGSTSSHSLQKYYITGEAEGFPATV

CSc1cnccn1
inactive: Potency [1] | Potency [2] | Potency [3] | outcome [4] | outcome [5] | outcome [6] | Potency [7] | outcome [8] | outcome [9] | outcome [10] | outcome [11] | Potency [12] | Potency [13] | Potency [14] | outcome [15] | outcome [16]

C=C(C)[C@@H]1CC=C(C)CC1
inactive: Potency [1] | Potency [2] | Potency [3] | outcome [4] | outcome [5] | outcome [6] | Potency [7] | outcome [8] | outcome [9] | outcome [10] | outcome [11] | Potency [12] | outcome [15] | outcome [16] | outcome [17]

CC1OCCC1=O (configuration not stated)
inactive: Potency [1] | Potency [2] | Potency [3] | outcome [4] | outcome [5] | outcome [6] | Potency [7] | outcome [8] | outcome [9] | outcome [10] | Potency [12] | Potency [13] | Potency [14] | outcome [15] | outcome [16] | outcome [17]

CC1CC(=O)CC(C)(C)C1 (configuration not stated)
inactive: Potency [1] | Potency [2] | Potency [3] | outcome [4] | outcome [5] | outcome [6] | Potency [7] | outcome [8] | outcome [9] | outcome [10] | Potency [12] | outcome [15]

CN(C)C(C)(C)CO
inactive: Potency [1] | Potency [2] | Potency [3] | outcome [4] | outcome [5] | outcome [6] | Potency [7] | outcome [8] | outcome [9] | outcome [10] | outcome [11] | Potency [12] | Potency [14] | outcome [16] | outcome [17]

CN(C)CCOC(=O)C(c1ccccc1)C1(O)CCCC1 (configuration not stated)
inactive: Potency [1] | Potency [2] | Potency [3] | outcome [4] | outcome [5] | outcome [6] | outcome [18] | outcome [9] | outcome [10] | outcome [11] | Potency [12] | Potency [13] | Potency [14] | outcome [15] | outcome [16] | outcome [17]

O=C(O)CNC(=O)CNC(=O)CNC(=O)CSC(=O)c1ccccc1
inactive: Potency [1] | Potency [2] | Potency [3] | outcome [4] | outcome [5] | outcome [6] | PLD induction [18] 1.13% [at 7.66 µM] | outcome [8] | outcome [9] | outcome [10] | outcome [11] | Potency [12] | Potency [13] | Potency [14] | outcome [16] | outcome [17]

CCN1CCCC1CN (configuration not stated)
inactive: Potency [1] | Potency [2] | Potency [3] | outcome [4] | outcome [5] | outcome [6] | Potency [7] | outcome [8] | outcome [9] | outcome [10] | Potency [12] | Potency [13] | Potency [14] | outcome [15] | outcome [16] | outcome [17]
